From PubChem BioAssay AID651965 (National Center for Advancing Translational Sciences (NCATS), 2013)
Among all 340,000 compounds or so, about 6,400 (1.9%) were called active. Roughly 4% stayed inconclusive and do not appear here. The entries come from a sample that favours actives as a whole. A number with no mark means an inactive call. Calls come from the whole dose curve; as a rule, active = well fitted falling curve with a large enough effect; inconclusive = small, poorly fitted or top-dose-only effect; inactive = no such curve, though single readings can be large or run the other way.

What follows are compounds tested against ATP-dependent Clp protease proteolytic subunit (Bacillus subtilis (strain 168)) (UniProt P80244) (assay: qHTS Assay for Activators of ClpP). Conditions: purified B. subtilis ClpP, FRET peptide cleavage, 20 min; series mostly up to 57.5 µM; activity change, negative = active: at the top concentration.
Excerpt: The Clp protease proteolytic subunit (ClpP) is the core unit of the Clp complex belonging to the peptidase family S14 that hydrolyzes protein into small peptides in the presence of ATP and magnesium. It is ubiquitously expressed and is the major protease in bacteria. […] Unlike common antibiotics that simply interfere with the essential enzyme activity, ADEP binding activates the ClpP core in the absence of the regulatory Clp-ATPases leading to uncontrolled proteolysis and eventually cell death. Activators binding to the docking site on ClpP can also block formation of the ClpXP and ClpA/C-P holoenzyme complexes interfering with the normal biological functions of ClpP and thus have the potential to become new anti-microbials.
To identify activators of ClpP, a FRET based quenching reversal assay was developed using a purified B. subtilis ClpP and a decapeptide substrate (FRET-FV). The FRET-FV is tagged with a fluorescent molecule amino benzoic acid (donor) at the N-terminus and a nitrotyrosine quencher (acceptor) at the C-terminus. FRET-FV cleaves upon activation of ClpP with ADEP treatement and reverses the quenching effect of the nitrotyrosine causing an increase in fluorescence emission signal at 430nm. This assay was used to screen the Molecular Libraries Small Molecule Repository (MLSMR).
NIH Molecular Libraries Probe Production Centers Network [MLPCN]
NIH Chemical Genomics Center [NCGC]
Assay Submitter (PI): Michael Maurizi, National Cancer Institute
Two and a half microL/well of purified enzyme solution (final concentrations 10 microg/mL B. subtilis ClpP in 100 mM Tris/HCl pH8, 100 mM KCl, 0.05% low protease BSA, 2.5% glycerol, 0.01% Tween-20 buffer) was dispensed into 1536-well assay plates (Greiner, black solid, medium-binding plates) with Aurora Discovery BioRAPTR Flying Reagent Dispenser (FRD, Beckton-Dickenson). Compound solution (23 nL) was transferred to the assay plate using Kalypsys pin tool equipped with a 1536-pin tool. […] FRET signals at time 0 and after 20 min room temperature incubation were obtained using the PerkinElmer Envision plate reader with 320nm excitation and 430nm emission filters. Delta FRET value (Time 20 - Time 0) was calculated and normalized to the delta FRET value of positive control ADEP (5.8 microM final concentration) and negative control DMSO and no enzyme wells.
Note: the source files actives as falling curves though it sought activators and does not explain the sign; nearly all actives have a fitted effect of over 65% in size.

Chain of ATP-dependent Clp protease proteolytic subunit (Bacillus subtilis (strain 168)) (P80244 whole entry, looked up): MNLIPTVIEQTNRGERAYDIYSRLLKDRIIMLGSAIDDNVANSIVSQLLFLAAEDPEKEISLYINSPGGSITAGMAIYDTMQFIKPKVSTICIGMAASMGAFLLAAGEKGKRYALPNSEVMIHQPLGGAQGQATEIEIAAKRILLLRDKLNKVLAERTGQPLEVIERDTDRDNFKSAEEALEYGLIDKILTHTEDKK

Structure (SMILES)	activity change, negative = active [%]	Potency
CC(C(=O)Nc1ccc(Cl)cc1Cl)N1CC=C(c2ccccc2)CC1 (configuration not stated)	–	28.2 µM (active)
Cc1cccc(-n2c(C)nc3cc(C(=O)N4CCC5(CC4)OCCO5)ccc32)c1	0.319	–
COc1ccc(NC(=O)N2CCC3(CC2)OCCO3)c(OC)c1	0.147	–
c1ccc(N2Cc3ccccc3-n3nncc3C2)nc1	0.135	–
Fc1ccc(C2N3CCCN23)cc1 (configuration not stated)	–	28.2 µM (active)
Cc1nc2nc(C)c(CCC(=O)N3CCC4(CC3)OCCO4)c(C)n2n1	-4.83	–
Cc1ccc(-c2cc(C(=O)N3CCC4(CC3)OCCO4)no2)cc1	-4.99	–
C[C@H]1CN([C@@H](C)CO)C(=O)CCCn2nncc2CO[C@H]1CN(C)C(=O)Oc1cccc2ccccc12	2.28	–
O=P(OC1=CCCCC1)(c1ccccc1)c1ccccc1	-2.65	–
CCOC(=O)[C@]12Cc3cc(OC)ccc3[C@H]1N(C(C)C)C(=O)c1ccccc12	1.13	–
O=C(c1ccccc1[N+](=O)[O-])N1CCC2(CC1)OCCO2	1.83	–
C[C@H]1CN([C@@H](C)CO)C(=O)CCCn2nncc2CO[C@H]1CN(C)C(=O)Oc1ccccc1	1.9	–
CCOc1ccc(-c2cc(C)n3nc(C(=O)Nc4ccc(C)c(C)c4)cc3n2)cc1	–	3.55 µM (active)
CC(=CCOc1ccc2ccc(=O)oc2c1)C1=CC(=O)C(C)(C)O1	4.52	–
CN(C)C(=O)Oc1ccc2c(c1)O/C(=C\c1ccccc1)C2=O	-10.7	–
CCOC(=O)[C@]12Cc3ccccc3[C@H]1N(C1CCCCC1)C(=O)c1cc(OC)ccc12	-3.18	–
COC(=O)C1=C(c2ccc(OCc3ccccc3)cc2)C[C@@H]2CC[C@H]1N2C(=O)NCc1ccc(Cl)cc1	-5.51	–
CN(C)C(=O)Oc1ccc(OCc2cccc[n+]2C)cc1	0.542	–
COc1ccc(NC(=O)N2Cc3ccccc3-n3nncc3C2)cc1	-1.49	–

Structure (SMILES)	activity change, negative = active [%]	Potency
COc1cc([C@@H]2c3cc4c(cc3[C@H](OC(C)=O)[C@H]3COC(=O)[C@H]23)OCO4)cc(OC)c1OC	-0.0541	–
COc1ccc(-n2nnnc2C(c2cccc3ccccc23)N2CCC(n3c(=O)[nH]c4ccccc43)CC2)cc1 (configuration not stated)	0.35	–
CC(=O)OC1C2(CC3N4C(=O)C5(CO)SSC4(CC31O)C(=O)N5C)OC(C)C(C)(C)C2=O (configuration not stated)	-1.51	–
ClCCN(CCCl)c1ccc(C=Nc2ccc(/C=C/c3ccnc4ccccc34)cc2)cc1	-13.1	–
CCC(C)(O)C(=O)OC1C(=O)OC2CC3C(C)=CC(=O)C(O)C3(C)C3C4(O)OCC23C1C(C)C4O (configuration not stated)	-2.2	–
COc1ccc(S(=O)(=O)NCc2ccc(C(=O)N3CCC4(CC3)OCCO4)cc2)cc1	0.386	–
COC1C(O)C(C)OC(OC2CCC3(C=O)C(CCC4C3CCC3(C)C(C5=CC(=O)OC5)CCC43O)C2)C1O (configuration not stated)	0.46	–
CC1C(=O)OC2CCN3CC=C(COC(=O)C(C)(O)C1(C)O)C23 (configuration not stated)	1.37	–
O=C(c1cc(S(=O)(=O)N2CCOCC2)ccc1F)N1CCC2(CC1)OCCO2	0.465	–
O=C(CCCn1c(=O)[nH]c2cc(Cl)ccc2c1=O)N1CCC2(CC1)OCCO2	–	28.2 µM (active)
COc1cc(Cn2c(N)c(C(=O)NCc3ccco3)c3nc4ccccc4nc32)cc(OC)c1OC	–	28.2 µM (active)
COC(=O)C1=C(c2ccc(OCc3ccccc3)cc2)C[C@@H]2CC[C@H]1N2C(=O)NCc1cccc(F)c1	-7.83	–
O=C(NC1CCCCC1)N1Cc2cc(N3CCCCC3)ccc2-n2nncc2C1	-3.37	–
CCN(CC)CCOC(=O)c1cc2cc(COC)ccc2o1	–	28.2 µM (active)
COc1ccc(-c2nc(CS(=O)CC(=O)N3CCC4(CC3)OCCO4)c(C)o2)cc1 (configuration not stated)	–	31.6 µM (active)
COc1cc(C(=O)N2Cc3ccc(Br)cc3-n3nncc3C2)cc(OC)c1OC	-0.434	–
COC(=O)C[C@H]1CC[C@H]2NC[C@@H](O)COC[C@@H]2O1	-0.23	–
Cc1ccc(Cn2c(C)c3cnn(CC(=O)N4CCC5(CC4)OCCO5)c(=O)c3c2C)cc1	-24.5	–
